Test results from PubChem BioAssay (NCI).
About 79,000 compounds went through this panel and 15% of them were active in at least one assay; those are over-represented in the sample as a whole. The source made the active and inactive calls. Rule as the data show it: active = growth inhibition above about 70%; inactive = the rest.

Experiment: NCI Yeast Anticancer Drug Screen. Data for the bub3 strain (AID 167)
Details: S. cerevisiae bub3 mutant strain, at 50.0 µM (retest, dose inferred, filed as 5.0), hits give high values
Summary of the method: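 In this screen, a yeast mutant lacking normal mitotic checkpoint function is challenged with compound. Relative growth versus vehicle gives the inhibition value.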

Row | Structure (SMILES) | growth inhibition
1 | O=C(O)CCCCCCCCCCOc1ccc(Cl)cc1Cl | 2% (inactive)
2 | C=C(CN1CCCC1)C(=O)c1ccc(OC)cc1 | 54% (inactive)
3 | CNC(=O)OCc1c(COC(=O)NC)c(-c2ccc(OC)cc2)n2c1CCC2 | 46% (inactive)
4 | CCCCC(=S)N1CCN(c2ccccc2)CC1 | 20% (inactive)
5 | CCN(CC)C(=S)N/N=C/c1cc(OC)ccc1O | 84% (active)
6 | COc1ccc2c(c1)CN1C(CCC3c4ccccc4NC31)C2 (stereo not drawn) | 13% (inactive)
7 | CCCCC(=O)N/N=C(\C)[C@]1(O)Cc2c(O)c3c(c(O)c2[C@@H](OC2CC(N)C(O)C(C)O2)C1)C(=O)c1c(OC)cccc1C3=O (stereo partly drawn) | 98% (active)
8 | C=C1C(=O)C23OC2C1CCC(=O)C1(C)CC[C@H](OC(C)=O)C(C)(C)[C@H]1CC3O (stereo partly drawn) | 27% (inactive)
9 | Cc1nc(N)sc1N=Nc1ccc(Cl)cc1Cl | 55% (inactive)
10 | O=C(O)c1cc2c3ccccc3sc2c2ccccc12 | -2% (inactive)
11 | COc1ccc2c(c1)C(Br)CCC(Br)C2=O (stereo not drawn) | 51% (inactive)
12 | Cc1cc(OCCl)ccc1[N+](=O)[O-] | 58% (inactive)
13 | COC(=O)c1nnc(C(=O)OC)c2c1[nH]c1ccccc12 | 37% (inactive)
14 | O=S(Nc1ccccc1Br)c1ccccc1 (stereo not drawn) | 34% (inactive)
15 | Cc1c2c(c(C)c3c1OC(C)(C)CC3)OC(C)(C)CC2 | -5% (inactive)
16 | O=c1cc(CSc2ccc(Cl)cc2)occ1O | 4% (inactive)
17 | Cc1ccc2c(c1)[n+]([O-])c(N)n[n+]2[O-] | 36% (inactive)
18 | CC(=O)c1c2c(cc3c1CC1(C3)Cc3cc4c(c(C(=O)O)c3C1)CCC4)CCC2 (stereo not drawn) | 95% (active)
